Measurements as given in PubChem BioAssay.
Records with an inconclusive call do not appear. Calls of active or inactive are those of the source.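 Rule for the calls, unless noted: active = viability increase at or above a cutoff of the median across tested compounds plus 3 SD (cut at about 8.5% in these data, passing the limit was not always enough); inconclusive = some gains above the cutoff, reason not given; inactive = the rest.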

What was measured:
[1] = reducers of endogenous Her2 protein level, primary screen, SKBR3 breast tumor cells, AlphaScreen, ATP viability (AID 461;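 active = Her2 level under about 52% in both replicate screens, with viability over 70% of control, limit read from the data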;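 for Her2 level: lower value means less Her2 protein in the cells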;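 for viability: percent of carrier control wells set as 100% viability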); settings: 18-24 h, measured here: SKBR3 viability, ATP luminescence, at 10 µM
[2] = molecular target: Receptor tyrosine-protein kinase erbB-2 (Homo sapiens) (UniProt P04626); test: as above; settings: 18-24 h, at 10 µM, stronger effect = lower value
Chain of Receptor tyrosine-protein kinase erbB-2 (Homo sapiens) (P04626 whole entry, looked up): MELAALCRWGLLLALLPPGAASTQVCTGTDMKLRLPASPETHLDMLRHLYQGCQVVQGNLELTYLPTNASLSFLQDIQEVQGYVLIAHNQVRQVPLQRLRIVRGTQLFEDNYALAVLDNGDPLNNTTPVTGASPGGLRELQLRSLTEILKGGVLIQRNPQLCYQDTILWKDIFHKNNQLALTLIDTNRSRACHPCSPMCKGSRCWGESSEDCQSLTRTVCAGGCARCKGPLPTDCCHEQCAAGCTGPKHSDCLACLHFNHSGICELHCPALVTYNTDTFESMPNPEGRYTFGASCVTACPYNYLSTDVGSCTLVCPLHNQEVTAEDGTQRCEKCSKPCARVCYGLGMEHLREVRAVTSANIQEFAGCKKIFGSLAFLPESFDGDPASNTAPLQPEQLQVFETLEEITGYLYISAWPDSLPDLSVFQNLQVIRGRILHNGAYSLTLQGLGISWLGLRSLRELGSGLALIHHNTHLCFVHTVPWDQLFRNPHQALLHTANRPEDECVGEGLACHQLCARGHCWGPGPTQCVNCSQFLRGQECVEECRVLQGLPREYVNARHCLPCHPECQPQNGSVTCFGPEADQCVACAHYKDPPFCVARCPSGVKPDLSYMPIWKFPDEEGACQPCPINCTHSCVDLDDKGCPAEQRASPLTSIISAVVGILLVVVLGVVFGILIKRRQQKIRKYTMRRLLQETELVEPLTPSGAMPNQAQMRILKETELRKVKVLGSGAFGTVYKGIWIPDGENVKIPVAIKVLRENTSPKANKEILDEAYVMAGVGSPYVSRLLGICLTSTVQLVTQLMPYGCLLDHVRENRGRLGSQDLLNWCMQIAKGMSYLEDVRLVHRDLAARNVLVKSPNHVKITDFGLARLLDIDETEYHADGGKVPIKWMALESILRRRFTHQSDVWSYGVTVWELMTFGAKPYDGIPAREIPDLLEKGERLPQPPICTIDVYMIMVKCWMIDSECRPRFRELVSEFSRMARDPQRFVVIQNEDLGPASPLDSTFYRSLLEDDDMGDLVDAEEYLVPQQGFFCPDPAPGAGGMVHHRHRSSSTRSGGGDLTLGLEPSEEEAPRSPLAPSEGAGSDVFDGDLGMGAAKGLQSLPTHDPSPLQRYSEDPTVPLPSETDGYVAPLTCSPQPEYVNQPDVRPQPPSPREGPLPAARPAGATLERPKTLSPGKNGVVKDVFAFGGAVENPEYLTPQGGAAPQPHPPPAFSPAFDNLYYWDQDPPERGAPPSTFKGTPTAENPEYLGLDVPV

[3] = SK-BR-3 cell growth inhibitors, pilot screen, 24 h, human (AID 572;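 active = viability at or below 10% of carrier control in both of two separate runs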;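 note: compound exposure lasted between 18 and 24 h rather than exactly 24 h; 100% = carrier-treated control wells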); settings: SK-BR-3 viability, CellTiter-Glo luminescence, at 10 µM, stronger effect = lower value
[4] = HUVEC growth inhibition – cell-based, human, primary screen (AID 575;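 active = viability at or below 30% in both replicate assays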;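 note: 100% = median of untreated cell wells with 0.1% DMSO on each plate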); settings: HUVEC proliferation, CellTiter-Glo luminescence, 72 h; at 10 µM; stronger effect = lower value
[5] = growth inhibitors of H69AR lung tumor, primary screen, human, duplicate replicates (AID 580;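 active = viability at or under a set limit in both replicates, limit being median viability minus 3 SD, cut at about 48% in these data, passing the limit was not always enough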;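 note: 100% = mean luminescence of untreated wells and 0% = no signal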); settings: H69AR lung tumor cells viability, ATP luminescence, 72 h; at 10 µM; stronger effect = lower value
[6] = reversal of MRP1-mediated doxorubicin resistance, pilot screen, H69AR cells, doxorubicin co-treatment (AID 601;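 active = viability loss from added drug above about 55%, and viability with drug at most 40%, in both replicates, limit read from the data, passing the limit was not always enough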); settings: CellTiter-Glo, 72 h, at 10 µM; for differential viability (reversal): stronger effect = higher value
[7] = 384-well plate pilot, post-Golgi transport modulator project, inhibition of yeast transport mutant growth (AID 636; in the data active = inhibition above about 31%); settings: absorbance 615 nm, about 18 h, stronger effect = higher value
[8] = growth suppression of yeast trafficking mutant, preliminary HTS, modulators of trafficking downstream of Golgi apparatus project, 1536-format plate, OD 615 nm (AID 637; in the data active = inhibition above about 30%); settings: yeast transport mutant growth, absorbance 615 nm, 18 h; stronger effect = higher value
[9] = OD615 S. cerevisiae growth inhibition, permissive medium, pilot counter-assay, permissive growth control for S. cerevisiae lifespan shortening project (AID 705;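 active = growth inhibition above 25% in both replicates, a cutoff set 3 SD above the mean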); settings: OD615, 24 h, at 10 µM, stronger effect = higher value
[10] = Restrictive medium S. cerevisiae growth inhibition, OD615, pilot screen of yeast lifespan reduction project, restrictive growth control (AID 706;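 active = growth inhibition above a set limit, 3 SD over mean compound inhibition, in both replicates, cut at about 43% in these data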;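 note: modified DeaD lifespan yeast strain shifted to restrictive glucose medium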); settings: OD615, 48 h, at 10 µM, stronger effect = higher value
[11] = viability gain of MRP-1-high H69AR cells under doxorubicin, pilot screen, MRP-1 activator project, CellTiter-Glo, duplicate (AID 807); settings: H69AR viability with doxorubicin, CellTiter-Glo luminescence; at 10 µM; stronger effect = higher value;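 note: compound pretreatment 18-22 h then 72 h combined with doxorubicin; 0% = doxorubicin alone and 100% = vehicle without doxorubicin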
[12] = growth suppression of beta-catenin knockout HCT116, pilot screen, human colon tumor cells (AID 823;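 active = cell viability at or below a set limit in both duplicate runs, the limit being the all-compound median minus 4 SD, cut at about 23% in these data, passing the limit was not always enough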;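 note: 0% = wells killed by 20 µM Hyamine and 100% = untreated DMSO cell wells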); settings: CellTiter-Glo, 60 h, at 10 µM, stronger effect = lower value
[13] = growth suppression of PTEN-deleted HCT116, pilot screen, cell-based, HCT116 clonal line, CellTiter-Glo (AID 824;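 active = viability at or below 27.92% in each of two runs, the all-compound median minus 4 SD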;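 note: 0% = 20 µM Hyamine control and 100% = vehicle cell control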); settings: 60 h, at 10 µM, stronger effect = lower value
[14] = inhibitors of the yeast RAM network, pilot screen, dse1pr::URA3 reporter, 5-FOA selection (AID 869;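 active = inhibition over a set limit, the all-compound mean plus 3 SD, in both replicate runs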;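 note: 0% = DMSO wells with no growth and 100% = 10 µM 1-NA-PP1 with full growth; RAM network block rescues cells from 5-FOA so hits raise OD615 growth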); settings: S. cerevisiae dse1pr::URA3 5-FOA growth, OD615, 2 d; at 10 µM; stronger effect = higher value; strain carries analog-sensitive mutant Cbk1 kinase
[15] = RAM signaling pathway blockade in yeast – S. cerevisiae, Pdr1DBD-CYC8 efflux-inhibited sensitized strain, primary screen (AID 1298;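 active = RAM network inhibition above 8.4% in each of two replicates, 3 SD over the compound average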;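 note: 0% = DMSO untreated cells without growth and 100% = 10 µM 1-NA-PP1 full growth; higher means more yeast growth rescued from 5-FOA killing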); settings: S. cerevisiae cbk1-as DSE1-URA3 strain, 5-FOA growth OD615, 2 d; at 50 µM; stronger effect = higher value
[16] = H69AR cells + 2 uM doxorubicin, measured here: viability with 2 uM doxorubicin, stronger effect = lower value
[17] = H69AR cells, compound alone cytotoxicity

Compound	viability [1] [%]	Her2 level [2]	viability [3]	viability [4]	viability [5]	differential viability (reversal) ([6]; H69AR cells + 2 uM doxorubicin)	viability [6, 16] [%]	viability [6, 17] [%]	inhibition [7]	inhibition [8]	growth inhibition [9]	growth inhibition [10]	viability increase [11]	viability [12]	viability [13]	inhibition [14]	RAM network inhibition [15]
Cc1ccc(-n2nc(C)c3cc(C(=O)O)sc32)cc1	97	95.5% (inactive)	97% (inactive)	70.7% (inactive)	87.2% (inactive)	0.315% (inactive)	86.8	87.2	-2.31% (inactive)	-2% (inactive)	16% (inactive)	21.7% (inactive)	-2.19% (inactive)	93.1% (inactive)	94.9% (inactive)	2.74% (inactive)	-1.34% (inactive)
COc1cccc(CNC(=O)Cn2c(=O)oc3ccccc32)c1OC	110	99% (inactive)	110% (inactive)	89.8% (inactive)	92.3% (inactive)	0.115% (inactive)	92.2	92.3	-6.27% (inactive)	-0.67% (inactive)	-9.48% (inactive)	-12.4% (inactive)	-0.35% (inactive)	104% (inactive)	91% (inactive)	0.75% (inactive)	-0.26% (inactive)
COCCNC(=O)c1ccc(CS(=O)(=O)c2c(Cl)cccc2Cl)o1	84.5	116% (inactive)	84.5% (inactive)	84% (inactive)	98.9% (inactive)	4.06% (inactive)	94.8	98.9	-3.47% (inactive)	-4.83% (inactive)	-17.4% (inactive)	-11.8% (inactive)	-1.73% (inactive)	103% (inactive)	93% (inactive)	1.32% (inactive)	1.21% (inactive)
Cc1cc(NC(=O)CS(=O)(=O)c2cn(Cc3cccc(F)c3)c3ccccc23)no1	124	75.5% (inactive)	124% (inactive)	69.7% (inactive)	92.7% (inactive)	3.98% (inactive)	88.7	92.7	-6.62% (inactive)	-4.67% (inactive)	-5.79% (inactive)	-24.3% (inactive)	-1.03% (inactive)	65.8% (inactive)	72.2% (inactive)	1.3% (inactive)	5.39% (inactive)
CCc1nnc(NC(=O)COC(=O)CN2C(=O)c3ccccc3C2=O)s1	104	101% (inactive)	104% (inactive)	104% (inactive)	109% (inactive)	7.39% (inactive)	101	109	-9.32% (inactive)	-6.19% (inactive)	2.25% (inactive)	1.2% (inactive)	-1.95% (inactive)	96.8% (inactive)	89.8% (inactive)	0.785% (inactive)	5.31% (inactive)
Cc1ccc(-n2ncc3c(N4CCCC(C)C4)ncnc32)c(C)c1 (stereo not given)	104	78.5% (inactive)	104% (inactive)	60.2% (inactive)	61.6% (inactive)	38.2% (inactive)	23.4	61.6	-5.07% (inactive)	8% (inactive)	-2.59% (inactive)	10% (inactive)	-8.5% (inactive)	80.5% (inactive)	80.4% (inactive)	0.12% (inactive)	2.4% (inactive)
COc1cccc(-c2nnc(NC(=O)c3ccccc3Br)o2)c1	87	85.5% (inactive)	87% (inactive)	71.6% (inactive)	67% (inactive)	-22.2% (inactive)	89.2	67	-5.87% (inactive)	1.33% (inactive)	-13.4% (inactive)	13.6% (inactive)	-5.12% (inactive)	71.7% (inactive)	73.2% (inactive)	1.46% (inactive)	-2.32% (inactive)
COc1cc(C2NC(=O)NC(C)=C2C(=O)OCC2CCCO2)ccc1O (stereo not given)	90.5	86.5% (inactive)	90.5% (inactive)	94.4% (inactive)	103% (inactive)	5.47% (inactive)	97.4	103	-6.08% (inactive)	-2.13% (inactive)	-7.94% (inactive)	-14.9% (inactive)	-1.14% (inactive)	91.1% (inactive)	88.3% (inactive)	1.59% (inactive)	1.93% (inactive)
CCOc1ccc(N(C(C)C(=O)NC2CCCCCC2)S(C)(=O)=O)cc1 (stereo not given)	90.5	98.5% (inactive)	90.5% (inactive)	101% (inactive)	94.1% (inactive)	1.44% (inactive)	92.7	94.1	-2.69% (inactive)	-3.83% (inactive)	-1.18% (inactive)	-21% (inactive)	-2.2% (inactive)	100% (inactive)	90.6% (inactive)	2.62% (inactive)	6.94% (inactive)
COc1ccc(C2CC(c3ccc(Cl)cc3Cl)Nc3nc(N)nn32)cc1 (stereo not given)	94	92% (inactive)	94% (inactive)	115% (inactive)	94% (inactive)	3.8% (inactive)	90.2	94	-1.67% (inactive)	-0.5% (inactive)	12.9% (inactive)	31.5% (inactive)	0.19% (inactive)	85.3% (inactive)	73.3% (inactive)	2.17% (inactive)	8.01% (inactive)
